Rows were chosen to be rich in hits. Some 4.7% of all compounds tested hit in one or more screens of this group.
D1 antagonist: Antagonist of Human D 1 Dopamine Receptor: qHTS; activity change, negative = inhibition, % at 10 µM; D(1A) dopamine receptor (Homo sapiens), P21728; AID 504652, 2011; 360,000 tested, 3.2% active; HEK293 TREx D1 cells, calcium flux, dopamine EC80; active compounds read low; in the data active means activity change below about -30%
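Compound effects on dopamine-evoked calcium signalling were measured in tetracycline-induced HEK293 Trex D1 cells. Dopamine at EC80 followed a 180 s compound pre-read, and fluorescence was tracked kinetically for 180 s more.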
TRHR ag: qHTS for Small Molecule Agonists and Allosteric Enhancers of Human TRH Receptor: Primary Screen for Agonists | TRHR cells, calcium flux fluo-8, FDSS agonist mode | activation, % at 2 µM | Thyrotropin-releasing hormone receptor (Homo sapiens), P34981 | AID 493084, 2011 | 360,000 tested, 0.18% active
Target sequence (P34981 whole entry, looked up): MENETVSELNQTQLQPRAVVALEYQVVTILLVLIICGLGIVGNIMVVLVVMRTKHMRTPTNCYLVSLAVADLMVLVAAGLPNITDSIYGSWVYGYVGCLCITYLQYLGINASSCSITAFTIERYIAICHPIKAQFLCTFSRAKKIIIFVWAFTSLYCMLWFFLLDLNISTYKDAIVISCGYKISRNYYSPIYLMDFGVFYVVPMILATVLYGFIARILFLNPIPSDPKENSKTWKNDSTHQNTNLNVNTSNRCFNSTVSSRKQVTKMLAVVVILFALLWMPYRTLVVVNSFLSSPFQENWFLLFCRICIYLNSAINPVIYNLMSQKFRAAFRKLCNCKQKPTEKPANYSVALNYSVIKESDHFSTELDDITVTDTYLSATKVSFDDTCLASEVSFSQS
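Agonist-mode FDSS calcium read (Ex 480/Em 530, 1 s cycles) in 1536-well TRHR cells with fluo-8 dye, after 10-cycle baseline and 23 nL compound addition; TRH at EC20 (10 nM final) added afterwards for the enhancer phase.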
D1 PAM: Potentiators of Human D1 Dopamine Receptor: qHTS; 360,000 tested, 0.036% active; HEK293 TREx D1 cells, calcium flux, dopamine EC20 potentiation; D(1A) dopamine receptor (Homo sapiens), P21728; potentiation, % at 10 µM; in the data active means potentiation above about 30%
TRHR PAM: qHTS for Small Molecule Agonists and Allosteric Enhancers of Human TRH Receptor: Primary Screen for Enhancers. TRHR cells, fluo-8 calcium fluorescence, EC20 TRH enhancement. enhancement, % at 2 µM. 360,000 tested, 0.66% active. Thyrotropin-releasing hormone receptor (Homo sapiens), P34981; in the data active means enhancement above about 30%
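TRHR-expressing cells loaded with fluo-8 calcium dye were read kinetically (ex 480/em 530) during compound addition, then stimulated with an EC20 of TRH (10 nM final). Enhancement of the Gq-mediated intracellular calcium response was scored.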
D1 agonist: Allosteric Agonists of the Human D1 Dopamine Receptor: qHTS. D(1A) dopamine receptor (Homo sapiens), P21728. HEK293 T-REx D1 cells, calcium flux, agonist mode. activation, % at 2 µM. 360,000 tested, 1% active
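Agonism was scored from calcium flux recorded over 180 s (1 read/s) after pintool compound addition, following a 10-cycle baseline. Cells were inducible force-coupled HEK293 TREx D1, plated overnight at 30 C and loaded with no-wash calcium dye.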
A number is an active result; n = inactive. Unless noted, no stated cut-off is given here; in the data, active means activation above about 30%; inactive means the rest.

SMILES | D1 antagonist | TRHR ag | D1 PAM | TRHR PAM | D1 agonist
Cc1ccc(OCc2cc(C(=O)NCC(C)c3ccccc3)no2)cc1C (stereo unspecified) | -31 | n | n | n | n
Cc1nn(CC(=O)O)c(C)c1[N+](=O)[O-] | n | n | n | n | n
Cc1ccc(C(=O)COC(=O)C(Cc2c[nH]c3ccccc23)NC(=O)c2ccc(C(C)(C)C)cc2)cc1 (stereo unspecified) | n | n | n | n | n
Cc1ccc(NC(=S)NC2CC3CCC(C2)N3Cc2ccco2)c(C)c1 (stereo unspecified) | -43 | n | n | n | n
CCc1ccc(NC(=O)C(Cc2ccccc2)NS(=O)(=O)c2ccc3c(c2)c(=O)n(C)c(=O)n3C)cc1 (stereo unspecified) | n | n | n | n | n
CCOc1c(OC(C)=O)ccc(/C=C/c2ccc3cccc(OC(C)=O)c3n2)c1[N+](=O)[O-] | n | n | n | n | n
Cc1ccc(SCCNC(=O)c2ccccc2F)cc1 | n | n | n | n | n
CCCn1c(=O)c2sccc2n2c(CCCC(=O)NC3CCC(C)CC3)nnc12 (stereo unspecified) | n | n | n | 37 | n
Cc1ccc(C)c(N2CCN(C(=O)c3cc4sccc4n3C)CC2)c1 | n | n | n | n | n
Nc1nc(CN2CCN(Cc3ccccc3)CC2)nc(Nc2ccccc2)n1 | -38 | n | n | n | n
O=C(CSc1nnc(CCCN2C(=O)c3cccc4cccc(c34)C2=O)n1-c1ccccc1)N1CCCCC1 | -79 | n | n | n | n
C/C(=N\NC(N)=S)C1(C)CCCCC1 | n | n | n | n | n
CCC(CCC(=O)NNC(=O)Cc1ccc([N+](=O)[O-])cc1)C(=O)O (stereo unspecified) | n | n | n | n | n
O=C(NCc1cccs1)C1CCCN(c2nc3ccccc3o2)C1 (stereo unspecified) | -46 | n | n | n | n
Cc1cc([N+](=O)[O-])ccc1NC(=O)Cc1ccc(F)cc1 | -32.1 | n | n | n | n
Cc1ccc(Cn2c(CNS(=O)(=O)c3c(C)cc(C)cc3C)nc3cccnc32)cc1 | n | n | n | n | n
O=C(Cn1c(NCCO)nc2ccccc21)N1CCN(Cc2ccccc2)CC1 | -41 | n | n | n | n
Cc1cc2nn(-c3ccc(F)cc3)nc2cc1N | n | n | n | 32 | n
CCCN1CC(=O)N2C(c3cccc(OC)c3OC)c3[nH]c4ccccc4c3C[C@H]2C1=O (stereo partly specified) | n | n | n | n | n
Cc1cccc(NS(=O)(=O)c2ccc3[nH]c(=O)cc(C(=O)OC(C)C(=O)Nc4ccc([N+](=O)[O-])cc4)c3c2)c1 (stereo unspecified) | n | n | n | n | n
CC(C)(C)OC(=O)NCc1nnc(C(C(=O)OCc2ccccc2)c2ccccc2)s1 (stereo unspecified) | n | n | n | n | n
COc1ccc(Br)cc1CC1C(=O)Nc2ccccc21 (stereo unspecified) | n | n | n | n | n
O=C(NCC1CCCO1)c1ccc(OC2CCN(C(=O)C3CC3)CC2)cc1 (stereo unspecified) | -34 | n | n | n | n
O=C(NCc1cccc(Cl)c1)C1CCCN(c2nn3cc(-c4ccc(F)cc4)nc3s2)C1 (stereo unspecified) | n | n | n | n | n
O=C(COC(=O)c1n[nH]c2ccccc12)Nc1cccc(S(=O)(=O)N2CCOCC2)c1 | -30.5 | n | n | n | n
SMILES | D1 antagonist | TRHR ag | D1 PAM | TRHR PAM | D1 agonist
CCc1cc(/C(Cc2cscn2)=N\O)c(O)cc1O | n | n | n | 30.1 | n
Cc1cc(OCc2cc(C(=O)N(C)C3CCOC3)no2)cc(C)c1Cl (stereo unspecified) | -47 | n | n | n | n
COc1ccc(C2C(C(=O)c3ccco3)=C(O)C(=O)N2c2nnc(C)s2)cc1 (stereo unspecified) | n | n | n | n | n
COc1ccc([C@@H]2[C@@H]3C(=O)N(C(C)(C)C)C(=O)[C@@H]3[C@]3(Cc4ccc(Cl)cc4)C(=O)N(c4ccc(C)cc4)C(=O)N23)cc1 | n | n | n | n | n
O=C1C2CC=CCC2C(=O)N1c1ccc(N2CCN(c3ccccn3)CC2)c([N+](=O)[O-])c1 (stereo unspecified) | -36.1 | n | n | n | n
COC(=O)C1=C(N)c2c(F)cccc2C1(C#N)c1ccccc1 (stereo unspecified) | -32 | n | n | n | n
COC(=O)c1cc2c(=O)c3ccccc3oc2nc1/C=C/N(C)C | n | 35 | n | n | 76
COc1ccc(OC)c(CCNC(=O)c2c(C)oc3ncn(C)c(=O)c23)c1 | -31 | n | n | n | n
CSc1nnc(N2C(=O)C(O)=C(C(=O)c3ccco3)C2c2cccc(Cl)c2)s1 (stereo unspecified) | n | n | n | n | n
CCOc1cc(CNC(=O)c2ccc3nc(CCc4ccccc4)oc3c2)ccc1OC | n | n | n | n | n
Cc1sc2ncn(CC(=O)N3CCN(c4ccccc4F)CC3)c(=O)c2c1S(=O)(=O)N1CCN(c2ncccn2)CC1 | n | n | n | n | n
Cc1ccc(C)c(NS(=O)(=O)c2cc(C(=O)NCc3ccccn3)ccc2Cl)c1 | n | n | n | n | n
CSc1ccc(CNC(=O)CCc2c(C)nn(-c3ccc(N4CCCC4)nn3)c2C)cc1 | n | n | n | n | n
COc1ccc(CCN(C)C(=S)Nc2ccc(SC(F)F)cc2)cc1OC | n | n | n | n | n
O=S(=O)(CCN1CCN(c2ccccn2)CC1)c1ccc(F)cc1 | n | n | n | n | n
CC(C)CC(=O)NC(NC(=S)Nc1ccccc1)C(Cl)(Cl)Cl (stereo unspecified) | n | n | n | n | n
COc1ccccc1NC(=O)CSCc1cc(=O)c2c(C)cc(C)cc2[nH]1 | n | n | n | n | n
O=C1N/C(=C\c2ccc(O)cc2)C(=O)c2ccccc21 | n | n | n | n | 32
Cc1ccc(OCC(=O)Nc2cccc(-c3nc4ccccc4s3)c2)cc1 | n | n | n | n | n
COc1cc(C(=S)N2CCOCC2)ccc1OC(=O)c1cc([N+](=O)[O-])c(C)c([N+](=O)[O-])c1 | n | n | n | n | n
O=C(O)C1CCN(c2nc(-c3ccccc3)c3cc(Br)ccc3n2)CC1 | n | n | n | n | n
O=C(CCCN1CCN(c2ccccn2)CC1)c1ccc(F)cc1 | -73.9 | n | n | n | n
COc1ccc(/C(C)=N/NC2=NCCN2)cc1Cl | -92.5 | n | n | n | n
CCN(CC)Cc1c(O)ccc2c1O/C(=C\C=C\c1ccccc1)C2=O | n | n | n | n | 48.8
Cc1nn(CC(=O)OCC(=O)c2ccc(OC(F)F)cc2)c(C)c1[N+](=O)[O-] | -31 | n | n | n | n
Cc1cc(C)nc(/N=C(\N)Nc2ccc(OCc3ccccc3)cc2)n1 | -38 | 50 | n | n | 102
O=Nc1c(-c2c(O)[nH]c3cc(Br)ccc23)[nH]c2ccccc12 | -57 | n | n | n | n
